Measurements from PubChem BioAssay (EPA / NIEHS).
Inconclusive results are not listed. Calls of active or inactive are those of the source. How the source made its calls: active means hit-call score of the fitted dose curve at least 0.9, where 1 is the maximum; inconclusive means response in the unintended direction; inactive means score below 0.9.

What was measured:
[1] = target: Estrogen receptor (Homo sapiens) (UniProt P03372); assay: OT_ER_ERaERa_1440: Odyssey Thera (OT) 24-hour HEK293T Protein-Complementation Assay for Estrogen Receptor-alpha/-alpha Homodimer (AID 2283349);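 further: hits raise fluorescence above DMSO for agonists and antagonists alike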
Method in brief: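 HEK293T, stable ERα LBD (aa 310-547) homodimer PCA; 24 h compound exposure; mean fluorescence intensity (nuclear for agonists, nuclear plus cytoplasmic for antagonists) vs vehicle; positive fitting direction, DMSO baseline.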

[2] = target: T1, Estrogen receptor (Homo sapiens) + Estrogen receptor beta (Homo sapiens) (UniProt P03372+Q92731); assay: OT_ER_ERaERb_1440: Odyssey Thera (OT) 24-hour HEK293T Protein-Complementation Assay for Estrogen Receptor-alpha/-beta Homodimer (AID 2283356);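 further: heteromer of ER alpha and ER beta binding domains; hits raise reporter fluorescence and both agonists and antagonists give an increase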
Method in brief: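 24 h exposure; HEK293T PCA cells with ERα/ERβ LBD fragments; signal rise in nuclear or whole-cell fluorescence over vehicle.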

[3] = target: Estrogen receptor beta (Homo sapiens) (UniProt Q92731); assay: OT_ER_ERbERb_0480: Odyssey Thera (OT) 8-hour HEK293T Protein-Complementation Assay for Estrogen Receptor-beta/-beta Homodimer (AID 2283357);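 further: active means signal gain over DMSO baseline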
Method in brief: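 ER-beta LBD homodimer PCA stably expressed in HEK293T; 8 h compound exposure, then formaldehyde fixation and Draq5 staining. Gain in nuclear/cytoplasmic fluorescence intensity versus DMSO vehicle, read on laser scanning cytometer.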

[4] = target: Androgen Receptor/SRC-1 Co-activator, AR (gene 367) (UniProt P10275); assay: OT_AR_ARSRC1_0960: Odyssey Thera (OT) 16-hour HEK293T Protein-Complementation Assay for Androgen Receptor/SRC-1 Co-activator (AID 2283353);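 further: actives raise the signal above DMSO so potency reflects increased AR and SRC-1 complex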
Method in brief: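 Stable HEK293T line carries AR and SRC-1 each linked to a Venus fragment; chemicals are applied for 16 h, cells imaged at two wavelengths, and the 488 nm nucleus/cytoplasm ratio is taken as the signal, rising relative to DMSO.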

[5] = target: T1, Estrogen receptor (Homo sapiens) + Estrogen receptor beta (Homo sapiens); assay: OT_ER_ERaERb_0480: Odyssey Thera (OT) 8-hour HEK293T Protein-Complementation Assay for Estrogen Receptor-alpha/-beta Heterodimer (AID 2283352)
Method in brief: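 Human HEK293T cells were treated for 8 hours and receptor heterodimerisation was detected through reconstitution of a fluorescent reporter split between ER-alpha and ER-beta ligand-binding domains. Activity was analysed as gain of signal against DMSO.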

[6] = target: Nuclear receptor subfamily 1 group I member 2 (Homo sapiens) (UniProt O75469); assay: NVS_NR_hPXR: NovaScreen (NVS) Nuclear Receptor Binding Assay for human Pregnane X Receptor (PXR) (AID 2283365);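 further: a drop in FRET signal versus DMSO baseline means the compound binds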
Method in brief: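 Read-out: TR-FRET, human PXR, 2 h post-dosing, cell-free. Loss of signal vs DMSO taken as binding activity; 25 uM primary, concentration series secondary.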

[7] = target: Androgen Receptor/SRC-1 Co-activator, AR (gene 367) (UniProt P10275); assay: OT_AR_ARSRC1_0480: Odyssey Thera (OT) 8-hour HEK293T Protein-Complementation Assay for Androgen Receptor/SRC-1 Co-activator (AID 2283354);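 further: hits raise the complementation signal above DMSO so AC50 marks enhancers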
Method in brief: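 Reconstituted split-Venus YFP signal from AR–SRC-1 interaction, read by imaging 8 h post-dose in stable HEK293T lines. The 488 nm nucleus-to-cytoplasm ratio (≥400 cells/image) was fitted upward against DMSO.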

[8] = target: human Thyroid Receptor Alpha (TRa), THRA (gene 7067) (UniProt P10827); assay: NVS_NR_hTRa_Antagonist: NovaScreen (NVS) Nuclear Receptor Binding Assay for human Thyroid Receptor Alpha Antagonism (TRa) (AID 2283362);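 further: activity is loss of signal relative to DMSO baseline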
Method in brief: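 In this biochemical format, receptor protein is dosed with chemical and read after 1 hour via AlphaLISA. Decreases from the DMSO baseline indicate antagonist activity; screening used 25 uM in duplicate before concentration-response confirmation.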

[9] = target: Estrogen receptor (Homo sapiens) (UniProt P03372); assay: OT_ER_ERaERa_0480: Odyssey Thera (OT) 8-hour HEK293T Protein-Complementation Assay for Estrogen Receptor-alpha/-alpha Homodimer (AID 2283351);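 further: rise in fluorescence from reassembled reporter fragments on ERα LBD homodimer in nucleus or whole cell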
Method in brief: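 Cells were treated for 8 hours, then imaged on a laser scanning plate cytometer. Complementation of reporter fragments fused to the human ERα ligand-binding domain (residues 310-547) in HEK293T gave fluorescence, and gain of signal over vehicle was fitted.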

Measured: AC50

Chain of Nuclear receptor subfamily 1 group I member 2 (Homo sapiens) (O75469 whole entry, looked up): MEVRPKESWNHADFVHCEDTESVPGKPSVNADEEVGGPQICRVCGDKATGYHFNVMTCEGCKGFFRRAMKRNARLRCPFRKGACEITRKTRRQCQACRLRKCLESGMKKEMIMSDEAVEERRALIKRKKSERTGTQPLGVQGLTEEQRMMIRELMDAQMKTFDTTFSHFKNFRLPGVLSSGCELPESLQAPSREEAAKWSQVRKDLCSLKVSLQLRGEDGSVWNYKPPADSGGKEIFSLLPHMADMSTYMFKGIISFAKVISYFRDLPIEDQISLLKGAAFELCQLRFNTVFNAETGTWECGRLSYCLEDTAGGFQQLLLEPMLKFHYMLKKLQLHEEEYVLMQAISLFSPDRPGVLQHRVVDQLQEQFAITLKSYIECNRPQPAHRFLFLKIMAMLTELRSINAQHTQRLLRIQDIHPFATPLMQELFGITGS
Chain of Estrogen receptor beta (Homo sapiens) (Q92731 whole entry, looked up, the tested form may be a part): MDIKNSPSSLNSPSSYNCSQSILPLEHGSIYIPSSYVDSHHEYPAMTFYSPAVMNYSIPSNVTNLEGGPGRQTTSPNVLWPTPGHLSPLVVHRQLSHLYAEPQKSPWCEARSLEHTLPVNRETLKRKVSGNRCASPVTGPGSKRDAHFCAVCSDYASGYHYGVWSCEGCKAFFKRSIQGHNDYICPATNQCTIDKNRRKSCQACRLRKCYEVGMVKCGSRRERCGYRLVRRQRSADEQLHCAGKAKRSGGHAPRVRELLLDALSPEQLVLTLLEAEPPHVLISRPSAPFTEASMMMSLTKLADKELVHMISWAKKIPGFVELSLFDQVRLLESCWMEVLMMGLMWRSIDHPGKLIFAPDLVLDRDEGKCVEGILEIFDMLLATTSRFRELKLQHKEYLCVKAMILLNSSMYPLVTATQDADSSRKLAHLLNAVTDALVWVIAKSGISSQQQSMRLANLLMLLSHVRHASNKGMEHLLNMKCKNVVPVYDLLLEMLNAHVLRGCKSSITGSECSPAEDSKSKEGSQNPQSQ
T1 sequence (P03372 whole entry, looked up, the tested form may be a part): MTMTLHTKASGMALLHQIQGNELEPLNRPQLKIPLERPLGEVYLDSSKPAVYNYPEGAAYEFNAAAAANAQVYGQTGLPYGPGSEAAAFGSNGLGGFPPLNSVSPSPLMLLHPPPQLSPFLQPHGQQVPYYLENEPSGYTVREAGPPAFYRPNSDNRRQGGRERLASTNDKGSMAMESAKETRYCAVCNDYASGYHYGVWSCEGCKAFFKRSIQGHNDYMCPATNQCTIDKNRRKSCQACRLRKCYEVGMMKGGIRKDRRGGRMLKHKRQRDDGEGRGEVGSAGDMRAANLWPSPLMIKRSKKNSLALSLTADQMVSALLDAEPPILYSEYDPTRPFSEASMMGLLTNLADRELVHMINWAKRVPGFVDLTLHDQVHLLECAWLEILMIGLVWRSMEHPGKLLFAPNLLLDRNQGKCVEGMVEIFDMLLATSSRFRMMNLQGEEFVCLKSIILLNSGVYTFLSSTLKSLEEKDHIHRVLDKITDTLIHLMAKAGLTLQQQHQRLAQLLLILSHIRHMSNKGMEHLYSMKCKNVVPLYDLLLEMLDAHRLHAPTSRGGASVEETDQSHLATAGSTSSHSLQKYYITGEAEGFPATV
T1 sequence (Q92731 whole entry, looked up, the tested form may be a part): as the sequence (Q92731 whole entry, looked up, the tested form may be a part) above
Chain of Estrogen receptor (Homo sapiens) (P03372 whole entry, looked up, the tested form may be a part): as the sequence (P03372 whole entry, looked up, the tested form may be a part) above
Chain of Androgen Receptor/SRC-1 Co-activator, AR (gene 367) (P10275 whole entry, looked up, the tested form may be a part): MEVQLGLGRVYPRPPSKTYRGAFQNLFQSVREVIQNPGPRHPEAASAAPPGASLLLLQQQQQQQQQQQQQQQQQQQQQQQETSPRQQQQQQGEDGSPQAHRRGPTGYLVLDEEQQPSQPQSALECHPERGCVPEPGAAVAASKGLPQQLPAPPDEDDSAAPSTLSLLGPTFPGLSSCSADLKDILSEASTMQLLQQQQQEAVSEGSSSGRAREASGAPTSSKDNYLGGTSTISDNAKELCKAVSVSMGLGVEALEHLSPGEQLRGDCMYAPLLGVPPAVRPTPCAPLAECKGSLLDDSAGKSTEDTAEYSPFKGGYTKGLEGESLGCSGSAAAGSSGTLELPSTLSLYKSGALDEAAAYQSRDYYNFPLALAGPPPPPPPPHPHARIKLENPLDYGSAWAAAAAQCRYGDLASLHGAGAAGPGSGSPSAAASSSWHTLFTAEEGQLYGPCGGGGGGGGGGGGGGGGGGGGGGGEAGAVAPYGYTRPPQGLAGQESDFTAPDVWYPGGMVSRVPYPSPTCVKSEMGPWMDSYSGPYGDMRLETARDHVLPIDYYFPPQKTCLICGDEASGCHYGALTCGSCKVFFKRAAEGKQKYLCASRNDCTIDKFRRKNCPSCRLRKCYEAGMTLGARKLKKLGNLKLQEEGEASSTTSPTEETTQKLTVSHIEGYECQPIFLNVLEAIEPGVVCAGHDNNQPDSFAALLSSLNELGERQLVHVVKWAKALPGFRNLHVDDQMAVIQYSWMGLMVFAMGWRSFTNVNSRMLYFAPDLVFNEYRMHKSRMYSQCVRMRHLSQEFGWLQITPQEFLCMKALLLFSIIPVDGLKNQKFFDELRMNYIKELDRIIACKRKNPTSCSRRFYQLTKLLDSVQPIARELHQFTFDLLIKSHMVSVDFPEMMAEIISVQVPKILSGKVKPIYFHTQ
Chain of human Thyroid Receptor Alpha (TRa), THRA (gene 7067) (P10827 whole entry, looked up): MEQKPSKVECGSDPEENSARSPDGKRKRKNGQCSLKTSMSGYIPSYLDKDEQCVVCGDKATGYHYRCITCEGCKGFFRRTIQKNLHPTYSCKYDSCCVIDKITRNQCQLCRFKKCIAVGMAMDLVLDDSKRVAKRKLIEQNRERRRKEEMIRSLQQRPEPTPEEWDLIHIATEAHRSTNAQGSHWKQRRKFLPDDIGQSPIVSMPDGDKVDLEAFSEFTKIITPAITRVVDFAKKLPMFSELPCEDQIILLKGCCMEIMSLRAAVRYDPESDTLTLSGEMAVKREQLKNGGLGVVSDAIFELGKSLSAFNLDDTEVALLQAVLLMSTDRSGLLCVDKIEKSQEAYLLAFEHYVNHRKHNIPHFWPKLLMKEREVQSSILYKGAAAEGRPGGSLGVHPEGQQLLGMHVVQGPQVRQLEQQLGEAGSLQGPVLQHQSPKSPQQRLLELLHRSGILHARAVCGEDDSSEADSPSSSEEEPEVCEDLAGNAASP

CCCCCCCCOS(=O)(=O)O
inactive: [1] | [2] | [3]

CC(=O)N(C)C
inactive: [1] | [4]

CC(=O)c1ccc2ccccc2c1
inactive: [1] | [5] | [3]
active: [2] 31.6 µM

NCCN1CCNCC1
inactive: [1] | [2] | [6]

C1CCCNCC1
inactive: [1] | [2] | [3]

FC(F)(F)c1ccc(Cl)c(Cl)c1
inactive: [5] | [4] | [7] | [2] | [3]
active: [1] 12 µM

CCCCC(CC)COCCO (stereo unspecified)
inactive: [1] | [5] | [2] | [3] | [8]

CC1=CCC(=C(C)C)CC1
inactive: [1] | [9] | [6]

CCCCCCCCCO
inactive: [1] | [5] | [2] | [3]

CC(CCO)CC(C)(C)C (stereo unspecified)
inactive: [1] | [5] | [4] | [7] | [3]
active: [2] 40.9 µM

CC(=O)Oc1c(C)c(C)c2c(c1C)CC[C@@](C)(CCC[C@H](C)CCC[C@H](C)CCCC(C)C)O2
inactive: [1] | [9] | [6]

O=C(O)CS
inactive: [1] | [2] | [3]

OCC=Cc1ccccc1
inactive: [1] | [5] | [2] | [3]

CN(C)C
inactive: [1] | [5] | [2] | [6]

CCCCCCCC(=O)N(C)C
inactive: [1] | [2] | [3]
